The assay can be described thus: JC-1 mitochondrial signal, unstimulated HepG2 cells – cell-based, JC-1 fluorescence, 24 h, 100 nL compound, profiling panel (AID 1167). Note: test concentration not given here. To be noted: HepG2 mitochondrial potential, higher = more signal.
The compound `COC(=O)C1(Cc2ccccc2)C=C2C(=C(C(C)C)C(=O)C2C)CN1` (stereo not given) registered a z-score of -1.
To `Cc1c(NC(=O)/C(C#N)=C/C=C/c2ccccc2[N+](=O)[O-])c(=O)n(-c2ccccc2)n1C` belongs -1.76; to `[N-]=[N+]=NCc1ccccc1C[C@@]1(C(=O)NCCN2CCOCC2)N=C(c2ccc(OCCCO)cc2)O[C@@H]1c1ccccc1N=[N+]=[N-]`, 0.862; to `C[n+]1ccc(CCCO)cc1`, -0.0921.
The compound `CN1C(=O)C2C=CC(C(O)c3c(F)cccc3Cl)N(Nc3ccccc3)C2C1=O` (stereo not given) yielded a z-score of -1.4.
Under `C=C[C@@H](C)[C@H](OC(=O)Nc1ccc(SC)cc1)c1ccc(OCCO)cc1` stands -0.692; under `CC(C)C(O)C1C=CC2C(=O)N(C)C(=O)C2N1N(c1ccccc1)c1ccccc1` (stereo not given), -0.0204.
The compound `O=C1c2ccccc2[C@](Cc2ccccc2I)(C(=O)NCc2ccccc2)[C@H](c2ccc(CO)cc2)N1C1CCCCC1` came in with a z-score of 1.36.
Under `CC(=O)n1cc(C(O)C2C=CC3C(=O)N(Cc4ccccc4)C(=O)C3N2n2cnnc2)c2ccccc21` (stereo not given) stands -1.07; under `COc1cc2c(cc1OC)CN(C(=O)[C@H]1[C@@H]3C(=O)O[C@@H](c4ccccc4)[C@@H](c4ccccc4)N3[C@@H](c3ccc(OCCO)cc3)[C@]13C(=O)Nc1ccc(C#CC4(O)CCCCCC4)cc13)CC2`, -0.871.
`O=c1cccc(-c2ccc(C(F)(F)F)cc2)o1` showed a z-score of -0.487.
To `COc1ccc(C(O)C2C=CC3C(=O)N(Cc4ccccc4)C(=O)C3N2n2cnnc2)c2ccccc12` (stereo not given) belongs -0.722; to `CC(C)(C)OC(=O)CC[C@]1(C(=O)NCCN2CCOCC2)N=C(c2ccc(OCCCO)cc2)O[C@H]1c1ccccc1N=[N+]=[N-]`, 1.27; to `C=CC[C@H](OC(=O)Nc1ccc(OC)cc1)c1ccc(O)c2ccccc12`, -2.68.
Consider `COC(=O)[C@@]1(Cc2ccc(OC)cc2)[C@H]2c3cc(C(=O)N4CCCC4)n(CCc4cc5ccccc5[nH]4)c3C[C@H]2CN1C(=O)c1ccccc1`, for which the z-score amounted to 0.877.
Under `COc1ccc(CCNC(=O)[C@@]2(Sc3ccc(C)cc3)CC(=O)N(Cc3cc(C(F)(F)F)cc(C(F)(F)F)c3)[C@@H]2c2ccc(CO)cc2I)cc1` stands -1.08; under `COc1ccc(C(O)C2C=CC3C(=O)N(C)C(=O)C3N2N2CCCCC2)cc1` (stereo not given), -0.49; under `COc1ccc([Si](C)(C)[C@@H]2[C@@H](CC(=O)N3CCC[C@H]3CO)O[C@]3(C(=O)N(Cc4ccc(N5C(=O)c6cccc7cccc5c67)cc4)c4ccccc43)[C@H]2C)cc1`, -1.18.
To `O=C1c2ccccc2[C@@]2(Cc3ccccc3N(C3CC3)C2=O)[C@H](c2ccc(CO)cc2)N1C1CCCCC1` belongs -0.266; to `CCOC(=O)C1=CC[C@@H](c2cc(Cl)ccc2Cl)N(S(=O)(=O)c2ccc(C)cc2)[C@H]1c1ccc(OC)cc1`, 1.17.
Under `CC=CC(O)C1C=CC2C(=O)N(C)C(=O)C2N1N1CCCCC1` (stereo not given) stands -1.52.
For the compound `C=C(C(=O)CC[C@H](OC(C)=O)c1cccc(OCCO)c1)C(C)C`, the z-score was -1.1.
Under `CC(C)C(=C=CC[C@H](O)c1ccc(OCCO)cc1)C[C@H](O)c1cc(Cl)cc(Cl)c1O` stands -1.77.
Under `COc1ccc(C#Cc2ccc3c(c2)[C@]2(C(=O)N3)[C@H](C(=O)N3CCc4cc(OC)c(OC)cc4C3)[C@H]3C(=O)O[C@H](c4ccccc4)[C@H](c4ccccc4)N3[C@@H]2c2ccc(O)cc2)cc1` stands -1.43; under `CN1C(=O)[C@@]2(CCS(=O)(=O)c3ccccc3)N=C(c3ccc(OCCCO)cc3)O[C@H]2c2ccccc21`, 0.214; under `CC[C@H]1C2=C3C(CC[C@H]4C(OCc5ccc(F)cc5C(F)(F)F)OC[C@](C)([C@@H]34)N(C(=O)OC(C)(C)C)C2)C2COC(=O)OCC21` (stereo not given in full), -0.492.
With `Cc1ccc(S[C@]2(C(=O)NCc3ccccc3)CC(=O)N(C(C)C)[C@@H]2c2ccc(CO)cc2I)cc1`, the z-score is -0.0692.
In the case of `Cc1ccc(C(C)CC(O)C2C=CC3C(=O)N(c4ccccc4)C(=O)C3N2Nc2ccc(C(C)C)cc2)o1` (stereo not given), the z-score was -2.29.
`COCCOC(=O)N1C(=O)[C@@]2(c3cc(C#Cc4ccc(OC)cc4)ccc31)[C@H](C(=O)NC[C@H](O)c1ccccc1)[C@H]1C(=O)O[C@H](c3ccccc3)[C@H](c3ccccc3)N1[C@@H]2c1ccc(O)cc1`: the z-score was -2.11.
Consider `COCCOC(=O)N1C(=O)[C@@]2(c3cc(C#CC4(O)CCCCCC4)ccc31)[C@H](C(N)=O)[C@H]1C(=O)O[C@H](c3ccccc3)[C@H](c3ccccc3)N1[C@@H]2c1ccc(O)cc1`, for which the z-score is -0.0298.
Regarding `CC1CC/C=C\[C@H]2OC34C=CCN(C(C)C)C(=O)[C@H]3N(CCCCCO)C(=O)[C@@H]4C2C(=O)O1` (stereo not given in full), the z-score is 0.583.
Consider `CCOC(=O)C1=CC[C@@H](c2ccccc2)N(S(=O)(=O)c2ccc(C)cc2)C1`, for which the z-score is 0.546.
Consider `CCN(CC)c1ccc(N2CC=CC34O[C@@H]5/C=C\CCC(C)OC(=O)C5[C@H]3C(=O)N(CCO)[C@@H]4C2=O)cc1` (stereo not given in full), for which the z-score is 0.178.
Under `C=CCOC(=O)[C@H]1[C@@H]2C(=O)O[C@@H](c3ccccc3)[C@@H](c3ccccc3)N2[C@@H](c2ccc(OCCOC(=O)[C@H]3C[C@H]4C(=O)N[C@@H](CCCC[N+](C)(C)C)C(=O)N4[C@H]3c3cccc(OCCO)c3)cc2)[C@]12C(=O)Nc1ccc(I)cc12` stands -2.
In turn, `O=C1C[C@@](C(=O)NCC(F)(F)F)(c2ccc([N+](=O)[O-])cc2)[C@@H](c2ccc(CO)cc2)N1C1CCCCC1` registered a z-score of 0.0995.

Source of the values: PubChem BioAssay.
